Bioassay records (PubChem)
An excerpt weighted towards active compounds, which were near 0.85% of everything screened.
MmCpn inh: blocks the Methanococcus maripaludis chaperonin Mm-Cpn. purified Mm-Cpn ATPase, ADP Transcreener TR-FRET. Potency, µM (titrated, usually from 76.9 µM), most hits filed as inhibitors. actives 0.031% (n = 330,000); also: nearly all actives have a fitted effect of over 80% in size
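ATPase turnover read by TR-FRET ADP competition (Eu cryptate antibody/ADP-d2, 665/590 nm): 10uM ATP final, 25nM Mm-CPN final, 30 min 37degC after 10-min compound preincubation, pH 7.4 Tris/KCl/MgCl2/DTT buffer.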
CCT modulator: cytosolic chaperonin activity modulation; purified chaperonin ATPase assay, HTRF ADP detection, 30 min; activity change, % (no concentration beside the values), hits read low; actives 0.3% (n = 360,000); in the data active = activity change below about -30%
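Enzyme 40 or 20 nM (batch-dependent) in Tris pH 7.4/KCl/MgCl2/DTT; cpd 76 uM single point; ATP 10 uM; 30 min 37 °C; Transcreener ADP HTRF detection, 30 min RT; ratio 665/615.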
pAkt inh: inhibitors of Akt phosphorylation; Neuro2A IGF-stimulated pAkt S473 HTRF, 20 min; hits give low values; actives 0.32% (n = 360,000); activity change, % for hits at 50 µM; in the data active = activity change below about -80%; inconclusive = mostly about -51% to -80%
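Neuro2A cells in DMEM with 0.5% FBS, overnight at 37 deg C, given compound at single 50 µM final, then IGF (6 nM final) for 20 min at 37 deg C. Lysed; phospho-Akt Ser473 by HTRF after 24 h, 665/615 ratio.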
Glioma ERSR ind: inducers of ER stress response in human glioma cells. U87-MG GRP78 promoter luciferase reporter, 16 h. Potency, µM, usual class: activators. actives 0.02% (n = 420,000). AID 602332; also: series mostly up to about 76 µM; nearly all actives have a fitted effect of over 35% in size
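ERSR induction read as luciferase luminescence (Bright-Glo, 10 min at room temperature) in stably transfected human U87-MG glioma cells exposed to compounds for 16 h, using GRP78 as sensor.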
GLS inhibitor: glutaminase GLS (human) inhibition; Potency, µM (top dose mostly 45.5 µM), hits mostly inhibitors; GLS enzymatic activity, qHTS titration; O94925; actives 0.21% (n = 410,000)
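Glutamate formation by hKGA was monitored fluorometrically using coupled glutamate oxidase, HRP and Amplex Red. Substrate was added as 1 mM L-glutamine solution; incubation was 30 min at RT after an initial read.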
mIDH1 inhibitor: inhibitors of human mutant IDH1 R132H; O75874; AID 602179; Potency, µM (series often up to 76.6 µM), usual class: inhibitors; actives 0.093% (n = 390,000); IDH1-R132H enzyme, NADPH consumption, diaphorase/resazurin fluorescence; also: nearly all actives have a fitted effect of over 65% in size
Target sequence (O75874 whole entry R132H, stated change not applied): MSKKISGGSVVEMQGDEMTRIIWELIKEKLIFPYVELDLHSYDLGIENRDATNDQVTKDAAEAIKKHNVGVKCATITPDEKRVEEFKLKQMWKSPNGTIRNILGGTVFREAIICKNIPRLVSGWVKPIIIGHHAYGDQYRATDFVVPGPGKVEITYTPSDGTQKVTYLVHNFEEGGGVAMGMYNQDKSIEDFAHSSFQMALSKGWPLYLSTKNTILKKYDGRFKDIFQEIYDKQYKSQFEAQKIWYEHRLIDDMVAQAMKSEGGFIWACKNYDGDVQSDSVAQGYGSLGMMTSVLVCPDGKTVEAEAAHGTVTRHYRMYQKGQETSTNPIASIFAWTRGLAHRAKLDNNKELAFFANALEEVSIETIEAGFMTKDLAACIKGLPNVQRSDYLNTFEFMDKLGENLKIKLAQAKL
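IDH1-R132H (0.5 ug/mL dispensed) in pH 7.5 Tris buffer was preincubated 30 min with compound, then given a substrate mix of 0.016 mM NADPH and 2 mM alpha-KG for 80 min at room temperature; remaining NADPH was read by diaphorase/resazurin fluorescence.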
IDH1 autofl: interferes with resorufin fluorescence in IDH1 counter-screen | inhibition of signal, % at 51.2 µM | shares compounds with mIDH1 inhibitor | 750 tested, under 10 active | Resorufin detection reagent fluorescence interference, cell-free | AID 623980
WT IDH1 inh: inhibits human wild-type IDH1, mutant selectivity check; WT IDH1 enzyme, NADPH diaphorase/resazurin fluorescence; actives 9% (n = 750); shares compounds with mIDH1 inhibitor; Potency, µM (series often up to 115 µM), most hits filed as inhibitors; also: nearly all actives have a fitted effect of over 55% in size
Target sequence (O75874 whole entry, looked up): as the sequence (O75874 whole entry R132H, stated change not applied) above, with H132R counted along it
mIDH1 confirm: inhibits human mutant IDH1 enzyme in cherrypick confirmation; shares compounds with mIDH1 inhibitor; IDH1 R132H enzyme, NADPH diaphorase/resazurin fluorescence; Potency, µM (top dose mostly 76.6 µM), actives largely listed as inhibitors; actives 83% (n = 750); AID 624002; also: nearly all actives have a fitted effect of over 50% in size
Each line names hits and unclear results; the compound was inactive in the other large screens (follow-up assays come after a bar, where shown). Unless noted, calls follow the shape of the dose curve; as a rule, active = well fitted curve in the direction sought with a large enough effect; inconclusive = small, poorly fitted or top-dose-only effect, or another doubt; inactive = no such curve, though single readings can be large; an effect the other way counts as inactive or inconclusive.

O=C1NC[C@@H](Cc2cccc3ccccc23)N(CCCCC2CCCCC2)C1=O	mIDH1 inhibitor inconclusive | IDH1 autofl inactive | WT IDH1 inh inactive | mIDH1 confirm 39.8µM
O=C(NC1CCCCC1)C(c1ccc(F)cc1)N(Cc1ccco1)C(=O)Cn1nnc2ccccc21 (configuration not stated)	none
Cc1cc(-c2ccnc(-n3ncc(C(=O)NCCc4cccnc4)c3C)n2)c(C)s1	none (no result: MmCpn inh, CCT modulator, pAkt inh, GLS inhibitor, mIDH1 inhibitor)
CC(C)c1ccc(NC(=O)C(c2ccccc2)N2CC(=O)Nc3ccccc32)cc1 (configuration not stated)	MmCpn inh inconclusive, mIDH1 inhibitor inconclusive | IDH1 autofl inactive | WT IDH1 inh inactive | mIDH1 confirm 25.1µM
NC(=O)CN1C(=O)/C(=c2\sc3nc(=O)c(Cc4ccccc4)nn3c2=O)c2ccccc21	mIDH1 inhibitor inconclusive | IDH1 autofl inactive | WT IDH1 inh inactive | mIDH1 confirm inactive
COc1cccc(C(C(=O)NC2CCCCC2)N(C(=O)c2ccco2)c2ccccc2OC)c1 (configuration not stated)	mIDH1 inhibitor inconclusive | IDH1 autofl inactive | WT IDH1 inh inactive | mIDH1 confirm inconclusive
NS(=O)(=O)c1ccc(NCc2c(F)cccc2Cl)cc1	none
COc1ccc(CNC(=O)c2cnn(-c3ncc4c(n3)-c3ccccc3CC4)c2C)cc1OC	none (no result: MmCpn inh, CCT modulator, pAkt inh, GLS inhibitor, mIDH1 inhibitor)
Cc1ccc(C(C(=O)NC2CCCCC2)N(Cc2ccco2)C(=O)Cn2cnc3ccccc32)cc1 (configuration not stated)	mIDH1 inhibitor 29.3µM | IDH1 autofl inactive | WT IDH1 inh inactive | mIDH1 confirm 12.6µM
Cc1cc(C)c(C#N)c(SCCS(=O)(=O)c2ccc(Cl)cc2)n1	none
Cc1cc(/C=N/n2c(COc3ccccc3)nc3ccccc3c2=O)c(O)c([N+](=O)[O-])c1	mIDH1 inhibitor inconclusive | IDH1 autofl inactive | WT IDH1 inh inactive | mIDH1 confirm 31.6µM
O=S(=O)(O)OCC1OC(OC2(COS(=O)(=O)O)OC(COS(=O)(=O)O)C(OS(=O)(=O)O)C2OS(=O)(=O)O)C(OS(=O)(=O)O)C(OS(=O)(=O)O)C1OS(=O)(=O)O (configuration not stated)	none (no result: MmCpn inh, CCT modulator, pAkt inh, mIDH1 inhibitor)
O=C(Cn1sc2ccccc2c1=O)Nc1ccc(F)cc1	GLS inhibitor inconclusive (no result: MmCpn inh)
COc1ccccc1CCNc1ncnc2sc(C(=O)N3CCCN(C=O)CC3)c(C)c12	none (no result: MmCpn inh, CCT modulator, pAkt inh, GLS inhibitor, mIDH1 inhibitor)
CCCN1C(=O)/C(=c2\sc3nc(=O)c(Cc4ccc(C)cc4)nn3c2=O)c2ccccc21	none
COc1cc(/C=N/NC(=S)NC2CC3CCC2C3)ccc1O (configuration not stated)	none
CCn1c(-c2ccccc2F)nc2cc(NC(C)=O)cc(C(=O)N3CCNC(=O)C3CC(=O)OC)c21 (configuration not stated)	none (no result: MmCpn inh, CCT modulator, pAkt inh, GLS inhibitor, mIDH1 inhibitor)
COc1ccc(N(C(=O)c2cnccn2)C(C(=O)NC2CCCCC2)c2ccccc2)cc1 (configuration not stated)	mIDH1 inhibitor inconclusive | IDH1 autofl inactive | WT IDH1 inh inactive | mIDH1 confirm 35.5µM
O=C(c1ccc(Cl)cc1)c1c[nH]c(C(=O)C(Cl)(Cl)Cl)c1	mIDH1 inhibitor inconclusive | IDH1 autofl inactive | WT IDH1 inh inactive | mIDH1 confirm 25.1µM
Cc1ccc2c(c1)Oc1ccc(NC(=O)CCl)cc1C(=O)N2	mIDH1 inhibitor 13.1µM | IDH1 autofl inactive | WT IDH1 inh 70.8µM | mIDH1 confirm 6.31µM
COc1ccc(N(C(=O)c2ccco2)C(C(=O)NC2CCCC2)c2ccccc2)cc1 (configuration not stated)	mIDH1 inhibitor inconclusive | IDH1 autofl inactive | WT IDH1 inh inactive | mIDH1 confirm 39.8µM
O=C(NCC(c1ccco1)N1CCc2ccccc2C1)c1cccc(F)c1 (configuration not stated)	none
CCn1c(=S)[nH]c2ccccc21	none
CCC1(C2CCN(C(=O)c3ccccc3C(C)=O)CC2)NC(=O)N(CCc2scnc2C)C1=O (configuration not stated)	none (no result: MmCpn inh, CCT modulator, pAkt inh, GLS inhibitor, mIDH1 inhibitor)
O=c1cc(CN2CCc3ccccc32)nc2sccn12	mIDH1 inhibitor 31.6µM | IDH1 autofl inactive | WT IDH1 inh inconclusive | mIDH1 confirm 50.1µM
CC1(C)CC(=O)C2=C(C1)N1C(=C(C#N)C2c2ccccc2Cl)N=C(N)c2ccccc21 (configuration not stated)	mIDH1 inhibitor inconclusive | IDH1 autofl inactive | WT IDH1 inh inactive | mIDH1 confirm 15.8µM
C/C1=C2N=C(/C=C3N=C(/C(C)=C4\[N-][C@@H]([C@H](CC(N)=O)[C@]4(C)CCC(=O)NC[C@@H](C)OP(=O)([O-])O[C@@H]4[C@@H](O)[C@H](n5cnc6cc(C)c(C)cc65)O[C@@H]4CO)[C@@]4(C)N=C1[C@H](CCC(N)=O)[C@@]4(C)CC(N)=O)[C@H](CCC(N)=O)C\3(C)C)[C@@H](CCC(N)=O)[C@@]/2(C)CC(N)=O.[CH3-].[Co+3]	none (no result: MmCpn inh, CCT modulator, pAkt inh, mIDH1 inhibitor)
Cc1cc(C(C)(C)C)oc1C(=O)N1CCN(C(=O)c2oc(C(C)(C)C)cc2C)CC1	mIDH1 inhibitor 39.8µM | IDH1 autofl inactive | WT IDH1 inh inconclusive | mIDH1 confirm 14.1µM
COc1ccc(-c2csc3nc(C)nc(N4CCCCC4)c23)cc1OC	mIDH1 inhibitor inconclusive | IDH1 autofl inactive | WT IDH1 inh inactive | mIDH1 confirm 31.6µM
COC(=O)c1cn([C@@H]2C[C@@H](C(=O)Nc3cccc(SC)c3)N(C3CCCCCC3)C2)nn1	none (no result: MmCpn inh, CCT modulator, pAkt inh, GLS inhibitor, mIDH1 inhibitor)
CCOC(=O)N1CCN(Cc2ccc3c(c2)CN(C(=O)c2cc(-c4ccccc4)on2)CCO3)CC1	none (no result: MmCpn inh, CCT modulator, pAkt inh, GLS inhibitor, mIDH1 inhibitor)
Cc1cc(C)cc(N(C(=O)CNC(=O)c2ccco2)C(C(=O)NC2CCCCC2)c2cccnc2)c1 (configuration not stated)	mIDH1 inhibitor inconclusive | IDH1 autofl inactive | WT IDH1 inh inactive | mIDH1 confirm inconclusive
COc1ccc(N(C(=O)c2ccco2)C(C(=O)NC2CCCCC2)c2ccccc2)cc1 (configuration not stated)	mIDH1 inhibitor inconclusive (no result: MmCpn inh) | IDH1 autofl inactive | WT IDH1 inh inactive | mIDH1 confirm 20µM
CC(C)C(NC(=O)C12CC3CC(CC(C3)C1)C2)C(=O)NC1=NCCS1 (configuration not stated)	none (no result: CCT modulator, pAkt inh, Glioma ERSR ind, GLS inhibitor, mIDH1 inhibitor)
Cn1c(SSc2ccc(-c3cccnc3)n2C)ccc1-c1cccnc1	mIDH1 inhibitor 10.4µM (no result: MmCpn inh) | IDH1 autofl inactive | WT IDH1 inh inactive | mIDH1 confirm 35.5µM
